# Measurements taken from the supplement of paper PMC8728848.
# Shown is part of a subset that was picked to be rich in the strongest signals.
# B1: SEX4 (Arabidopsis thaliana), Q944A8 (protein)
# chain: TQAMGAVLTYRHELGMNYNFIRPDLIVGSCLQTPEDVDKLRKIGVKTIFCLQQDPDLEYFGVDISSIQAYAKKYSDIQHIRCEIRDFDAFDLRMRLPAVVGTLYKAVKRNGGVTYVHCTAGMGRAPAVALTYMFWVQGYKLMEAHKLLMSKRSCFPKLDAIRNATIDILTGLKRKTVTLTLKDKGFSRVEISGLDIGWGQRIPLTLGKGTGFWILKRELPEGQFEYKYIIDGEWTHNEAEPFIGPNKDGHTNNYAKVVDDPTSVDGTTRERLSSEDPELLEEERSKLIQFLETCSEAEV
# Assays:
# Assay in all cases: glycan array binding signal (z-score within array); higher = stronger binding
# Conditions in all cases: glycan notation: IUPAC condensed, linker removed
# [1] = target: Fuc(a1-2)Gal(b1-3)GlcNAc(b1-2)Man(a1-3)[Fuc(a1-2)Gal(b1-3)GlcNAc(b1-2)Man(a1-6)]Man(b1-4)GlcNAc(b1-4)GlcNAc
# Summary of the method: (§1)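 The binding signal is a Z-score computed within each array. Data were drawn from 3228 arrays in the Consortium for Functional Glycomics database, restricted to those with a known protein sequence. Scores were averaged over arrays of the same protein sequence at different concentrations or buffers, and over linkers, and negative values can be taken as non-binding.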
# [2] = target: Fuc(a1-2)Gal(b1-3)GlcNAc(b1-3)[Fuc(a1-3)[Gal(b1-4)]GlcNAc(b1-6)]Gal(b1-4)Glc
# Summary of the method: as §1
# [3] = target: Fuc(a1-2)Gal(b1-3)[Fuc(a1-4)]GlcNAc
# Summary of the method: as §1
# [4] = target: Fuc(a1-2)Gal(b1-4)GlcNAc(b1-2)[Fuc(a1-2)Gal(b1-4)GlcNAc(b1-4)]Man(a1-3)[Fuc(a1-2)Gal(b1-4)GlcNAc(b1-2)Man(a1-6)]Man(b1-4)GlcNAc(b1-4)GlcNAc
# Summary of the method: as §1
# [5] = target: Fuc(a1-2)[Gal(a1-3)]Gal(b1-3)GlcNAc
# Summary of the method: as §1
# [6] = target: Fuc(a1-2)[GalNAc(b1-3)]Gal
# Summary of the method: as §1
# [7] = target: Fuc(a1-3)[Gal(b1-4)]GlcNAc(b1-3)GalNAc
# Summary of the method: as §1
# Gal(a1-3)Gal(b1-4)Glc = target: Gal(a1-3)Gal(b1-4)Glc
# Summary of the method: as §1
# Gal(a1-3)Gal(b1-4)GlcNAc = target: Gal(a1-3)Gal(b1-4)GlcNAc
# Summary of the method: as §1
# [8] = target: Gal(a1-3)[Gal(a1-4)]Gal(b1-4)GlcNAc
# Summary of the method: as §1
# Gal(a1-4)Gal(b1-4)GlcNAc = target: Gal(a1-4)Gal(b1-4)GlcNAc
# Summary of the method: as §1
# [9] = target: Gal(b1-3)Gal(b1-4)GlcNAc(b1-2)Man(a1-3)[Gal(b1-3)Gal(b1-4)GlcNAc(b1-2)Man(a1-6)]Man(b1-4)GlcNAc(b1-4)GlcNAc
# Summary of the method: as §1
# [10] = target: Gal(b1-3)GalNAc(b1-3)Gal(a1-4)Gal(b1-4)Glc
# Summary of the method: as §1
# Gal(b1-3)GlcNAc = target: Gal(b1-3)GlcNAc
# Summary of the method: as §1
# [11] = target: Gal(b1-3)GlcNAc(b1-3)Gal(b1-4)GlcNAc(b1-6)[Gal(b1-3)GlcNAc(b1-3)]Gal(b1-4)Glc
# Summary of the method: as §1
# [12] = target: Gal(b1-3)[Fuc(a1-4)]GlcNAc
# Summary of the method: as §1
# [13] = target: Gal(b1-3)[Fuc(a1-4)]GlcNAc(b1-2)Man(a1-3)[Gal(b1-3)[Fuc(a1-4)]GlcNAc(b1-2)Man(a1-6)]Man(b1-4)GlcNAc(b1-4)[Fuc(a1-6)]GlcNAc
# Summary of the method: as §1
# [14] = target: Gal(b1-3)[Fuc(a1-4)]GlcNAc(b1-3)Gal(b1-4)GlcNAc
# Summary of the method: as §1
# Gal(b1-4)Gal = target: Gal(b1-4)Gal
# Summary of the method: as §1
# [15] = target: Gal(b1-4)GlcNAc(b1-3)Gal(b1-3)GlcNAc
# Summary of the method: as §1
# [16] = target: Gal(b1-4)GlcNAc(b1-3)Gal(b1-4)[Fuc(a1-3)]GlcNAc(b1-3)Gal(b1-4)[Fuc(a1-3)]GlcNAc
# Summary of the method: as §1
# [17] = target: Gal(b1-4)GlcNAc(b1-3)[GlcNAc(b1-6)]Gal(b1-4)GlcNAc
# Summary of the method: as §1
# Gal3S(b1-3)GalNAc = target: Gal3S(b1-3)GalNAc
# Summary of the method: as §1
# Gal3S(b1-4)GlcNAc6S = target: Gal3S(b1-4)GlcNAc6S
# Summary of the method: as §1
# Gal3S6S(b1-4)GlcNAc6S = target: Gal3S6S(b1-4)GlcNAc6S
# Summary of the method: as §1
# Gal6S(b1-3)GlcNAc6S = target: Gal6S(b1-3)GlcNAc6S
# Summary of the method: as §1
# Gal6S(b1-4)GlcNAc = target: Gal6S(b1-4)GlcNAc
# Summary of the method: as §1
# [18] = target: GalNAc(b1-3)Gal(a1-4)Gal(b1-4)GlcNAc
# Summary of the method: as §1
# Glc(a1-4)Glc = target: Glc(a1-4)Glc
# Summary of the method: as §1
# Glc(b1-4)Glc = target: Glc(b1-4)Glc
# Summary of the method: as §1
# GlcA(b1-3)GlcNAc = target: GlcA(b1-3)GlcNAc
# Summary of the method: as §1
# [19] = target: GlcNAc(b1-2)Man(a1-3)[GlcNAc(b1-2)Man(a1-6)]Man(b1-4)GlcNAc(b1-4)[Fuc(a1-6)]GlcNAc
# Summary of the method: as §1
# [20] = target: GlcNAc(b1-2)[GlcNAc(b1-4)]Man(a1-3)[GlcNAc(b1-4)][GlcNAc(b1-2)Man(a1-6)]Man(b1-4)GlcNAc(b1-4)GlcNAc
# Summary of the method: as §1
# [21] = target: GlcNAc(b1-2)[GlcNAc(b1-6)]Man(a1-6)[GlcNAc(b1-2)Man(a1-3)][GlcNAc(b1-4)]Man(b1-4)GlcNAc(b1-4)GlcNAc
# Summary of the method: as §1
# [22] = target: GlcNAc(b1-4)GlcNAc(b1-4)GlcNAc
# Summary of the method: as §1
# [23] = target: GlcNAc(b1-4)[GlcNAc(b1-6)]GalNAc
# Summary of the method: as §1
# Kdn(a2-3)Gal(b1-3)GalNAc = target: Kdn(a2-3)Gal(b1-3)GalNAc
# Summary of the method: as §1
# Kdn(a2-3)Gal(b1-4)GlcNAc = target: Kdn(a2-3)Gal(b1-4)GlcNAc
# Summary of the method: as §1
# Kdn(a2-6)Gal(b1-4)GlcNAc = target: Kdn(a2-6)Gal(b1-4)GlcNAc
# Summary of the method: as §1
# [24] = target: Neu5Ac(a2-3)Gal(b1-3)GalNAc(b1-4)[Neu5Ac(a2-8)Neu5Ac(a2-3)]Gal(b1-4)Glc
# Summary of the method: as §1
# [25] = target: Neu5Ac(a2-3)Gal(b1-3)GlcNAc(b1-3)GalNAc
# Summary of the method: as §1
# Neu5Ac(a2-3)GalNAc = target: Neu5Ac(a2-3)GalNAc
# Summary of the method: as §1
# Neu5Ac(a2-6)Gal = target: Neu5Ac(a2-6)Gal
# Summary of the method: as §1
# [26] = target: Neu5Ac(a2-6)Gal(b1-4)GlcNAc(b1-2)Man(a1-3)[Man(a1-6)]Man(b1-4)GlcNAc(b1-4)GlcNAc
# Summary of the method: as §1
# [27] = target: Neu5Ac(a2-6)Gal(b1-4)GlcNAc6S
# Summary of the method: as §1
# [28] = target: Neu5Ac(a2-6)GalNAc(b1-4)GlcNAc
# Summary of the method: as §1
# Neu5Ac(a2-8)Neu5Ac = target: Neu5Ac(a2-8)Neu5Ac
# Summary of the method: as §1
# [29] = target: Neu5Gc(a2-6)Gal(b1-4)GlcNAc
# Summary of the method: as §1
# [30] = target: Neu5Gc(b2-6)Gal(b1-4)GlcNAc
# Summary of the method: as §1
binder,measurement,setting,value
B1,glycan array binding signal (z-score),[1],-0.14
same,glycan array binding signal (z-score),[2],-0.488
same,glycan array binding signal (z-score),[3],-0.43
same,glycan array binding signal (z-score),[4],3.41
same,glycan array binding signal (z-score),[5],-0.101
same,glycan array binding signal (z-score),[6],-0.555
same,glycan array binding signal (z-score),[7],2.34
same,glycan array binding signal (z-score),Gal(a1-3)Gal(b1-4)Glc,-0.237
same,glycan array binding signal (z-score),Gal(a1-3)Gal(b1-4)GlcNAc,0.108
same,glycan array binding signal (z-score),[8],-0.539
same,glycan array binding signal (z-score),Gal(a1-4)Gal(b1-4)GlcNAc,-0.482
same,glycan array binding signal (z-score),[9],-0.329
same,glycan array binding signal (z-score),[10],-0.231
same,glycan array binding signal (z-score),Gal(b1-3)GlcNAc,-0.554
same,glycan array binding signal (z-score),[11],-0.273
same,glycan array binding signal (z-score),[12],-0.398
same,glycan array binding signal (z-score),[13],-0.406
same,glycan array binding signal (z-score),[14],0.013
same,glycan array binding signal (z-score),Gal(b1-4)Gal,-0.4
same,glycan array binding signal (z-score),[15],-0.483
same,glycan array binding signal (z-score),[16],-0.35
same,glycan array binding signal (z-score),[17],-0.354
same,glycan array binding signal (z-score),Gal3S(b1-3)GalNAc,-0.502
same,glycan array binding signal (z-score),Gal3S(b1-4)GlcNAc6S,0.229
same,glycan array binding signal (z-score),Gal3S6S(b1-4)GlcNAc6S,2.76
same,glycan array binding signal (z-score),Gal6S(b1-3)GlcNAc6S,1.27
same,glycan array binding signal (z-score),Gal6S(b1-4)GlcNAc,0.104
same,glycan array binding signal (z-score),[18],-0.406
same,glycan array binding signal (z-score),Glc(a1-4)Glc,-0.393
same,glycan array binding signal (z-score),Glc(b1-4)Glc,-0.561
same,glycan array binding signal (z-score),GlcA(b1-3)GlcNAc,16
same,glycan array binding signal (z-score),[19],3.1
same,glycan array binding signal (z-score),[20],0.008
same,glycan array binding signal (z-score),[21],-0.06
same,glycan array binding signal (z-score),[22],-0.388
same,glycan array binding signal (z-score),[23],-0.489
same,glycan array binding signal (z-score),Kdn(a2-3)Gal(b1-3)GalNAc,0.126
same,glycan array binding signal (z-score),Kdn(a2-3)Gal(b1-4)GlcNAc,0.514
same,glycan array binding signal (z-score),Kdn(a2-6)Gal(b1-4)GlcNAc,-0.36
same,glycan array binding signal (z-score),[24],0.161
same,glycan array binding signal (z-score),[25],2.39
same,glycan array binding signal (z-score),Neu5Ac(a2-3)GalNAc,-0.529
same,glycan array binding signal (z-score),Neu5Ac(a2-6)Gal,-0.496
same,glycan array binding signal (z-score),[26],2.32
same,glycan array binding signal (z-score),[27],2.46
same,glycan array binding signal (z-score),[28],-0.017
same,glycan array binding signal (z-score),Neu5Ac(a2-8)Neu5Ac,-0.065
same,glycan array binding signal (z-score),[29],0.489
same,glycan array binding signal (z-score),[30],-0.09
